# Experimental data published in the supplement of paper PMC3898565.
# Counter-ions that a name gives are not always drawn. ± gives the uncertainty stated by the source.
# Tested on: U87
# Test: cell viability relative to vehicle control; higher = less growth inhibition (less active)
# Settings: 10 µM; 72 h
# 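Further: viable cell number estimated from Alamar Blue fluorescence read at 560/90, part of a single-dose primary screen of an FDA-approved drug library.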
row,Structure (SMILES),cell viability [%]
1,CCOc1cc(CC(=O)N[C@@H](CC(C)C)c2ccccc2N2CCCCC2)ccc1C(=O)O,105 ± 1.5
2,CC(C)(O)c1ccccc1CC[C@@H](SCC1(CC(=O)O)CC1)c1cccc(/C=C/c2ccc3ccc(Cl)cc3n2)c1,101.8 ± 0.94
3,COc1ccccc1OCC(O)CN1CCN(CC(=O)Nc2c(C)cccc2C)CC1 (centres undefined) [Ranolazine dihydrochloride],102.8 ± 0.94
4,Nc1nc2ccc(OC(F)(F)F)cc2s1 [Riluzole],98.1 ± 1.5
5,CN(C)CCCSc1ccccc1NC(=O)/C=C/c1ccccc1 [Cinanserin],103.3 ± 0.66
6,CC(=O)NCCCCCCNC(C)=O,103.9 ± 0.65
7,C[C@]12CCC(=O)C=C1CC[C@@H]1[C@@H]2CC[C@@]2(C)[C@H]1CC[C@]2(O)C(=O)CO,103.8 ± 0.18
8,COCCCOc1ccnc(C[S+]([O-])c2nc3ccccc3[nH]2)c1C (centres undefined),108.6 ± 0.87
9,O=C1Nc2ccc(Cl)cc2[C@@](C#CC2CC2)(C(F)(F)F)O1,107 ± 1.1
10,CC(C)NCC(O)COc1ccc(COCCOC(C)C)cc1 (centres undefined),104 ± 2.4
11,Cc1ccc(O)c([C@H](CCN(C(C)C)C(C)C)c2ccccc2)c1,103.8 ± 0.47
12,CC[C@]1(O)C[C@@H]2CN(CCc3c([nH]c4ccccc34)[C@@](C(=O)OC)(c3cc4c(cc3OC)N(C)[C@H]3[C@@](O)(C(N)=O)[C@H](O)[C@]5(CC)C=CCN6CC[C@]43[C@@H]65)C2)C1,24.7 ± 8.7
13,CC(=O)[C@]1(O)Cc2c(O)c3c(c(O)c2[C@@H](O[C@H]2C[C@H](N)[C@H](O)[C@H](C)O2)C1)C(=O)c1ccccc1C3=O [Idarubicin HCL],31.6 ± 2.3
14,C#C[C@]1(O)CC[C@H]2[C@@H]3CCC4=CC(=O)CC[C@@H]4[C@H]3CC[C@@]21CC,105.5 ± 0.58
15,CC[C@H]1OC(=O)[C@H](C)C(=O)[C@H](C)[C@@H](O[C@@H]2O[C@H](C)C[C@H](N(C)C)[C@H]2O)[C@](C)(OC)C[C@@H](C)C(=O)[C@H](C)[C@H]2N(CCCCn3cnc(-c4cccnc4)c3)C(=O)O[C@]12C,103.4 ± 0.35
16,CO[C@@H]1[C@@H](O[C@@H]2O[C@H](C)[C@@H](O[C@H]3C[C@@](C)(O)[C@@H](OC(=O)CC(C)C)[C@H](C)O3)[C@H](N(C)C)[C@H]2O)[C@@H](CC=O)C[C@@H](C)[C@@H](O)/C=C/C=C/C[C@@H](C)OC(=O)C[C@H]1O,102 ± 2.2
17,CCCN[C@H]1CCc2nc(N)sc2C1 [Pramipexole],92.5 ± 8.8
18,O=C(CCCN1CCC(O)(c2ccc(Cl)cc2)CC1)c1ccc(F)cc1 [Haloperidol],107.5 ± 0.44
19,Fc1ccc([C@@H]2CCNC[C@H]2COc2ccc3c(c2)OCO3)cc1,104.5 ± 1
20,CCCCc1oc2ccccc2c1C(=O)c1cc(I)c(OCCN(CC)CC)c(I)c1 [Amiodarone],105 ± 1.1

row,Structure (SMILES),cell viability [%]
1,COc1ccc(CC2c3cc(OC)c(OC)cc3CC[N+]2(C)CCC(=O)OCCCCCOC(=O)CC[N+]2(C)CCc3cc(OC)c(OC)cc3C2Cc2ccc(OC)c(OC)c2)cc1OC (centres undefined),110 ± 0.2
2,CCN(CC)CC1CCCCN1CC(=O)N1c2ccccc2C(=O)Nc2cccnc21 (centres undefined),110 ± 1.9
3,CCc1nn(CCCN2CCN(c3cccc(Cl)c3)CC2)c(=O)n1CCOc1ccccc1 [Nefazodone],100.5 ± 0.27
4,"OC[C@H]1O[C@@H](n2cnc3c(N[C@H]4CCC[C@@H]4O)ncnc32)[C@@H](O)C1O (stereo partly drawn) [Adenosine, N-(2-hydroxycyclopentyl)-, (1S-trans)- [CAS]]",110.8 ± 0.42
5,O=C1N(c2ccccc2)c2ccccc2C1(Cc1ccncc1)Cc1ccncc1,106 ± 2.1
6,NC(N)=Nc1nc(CSCC/C(N)=N/S(N)(=O)=O)cs1,98.4 ± 9.8
7,COc1ccc(C2CNC(=O)C2)cc1OC1CCCC1 (centres undefined),99.3 ± 1.2
8,O=C1[C@H](CC[C@H](O)c2ccc(F)cc2)[C@@H](c2ccc(O)cc2)N1c1ccc(F)cc1,99.1 ± 2.4
9,CC[C@H](C)C(=O)O[C@H]1CCC=C2C=C[C@H](C)[C@H](CC[C@@H]3C[C@@H](O)CC(=O)O3)[C@H]21 [mevastatin],89.1 ± 3.1
10,COc1cc(OC)c(C(=O)CCCN2CCCC2)c(OC)c1 [Buflomedil HCl],105 ± 2.7
11,O=c1[nH]cnc2c1ncn2[C@H]1CC[C@@H](CO)O1,105 ± 2.5
12,O=C(O)C[C@H](O)C[C@H](O)/C=C/c1c(C2CC2)nc2ccccc2c1-c1ccc(F)cc1,28.6 ± 3.1
13,CN(C)CCC[C@@]1(c2ccc(F)cc2)OCc2cc(C#N)ccc21,103 ± 1.9
14,Cn1nnc2c(C(N)=O)ncn2c1=O,106 ± 1.3
15,CCCCCCCCCCC[C@@H](C[C@@H]1OC(=O)[C@H]1CCCCCC)OC(=O)[C@H](CC(C)C)NC=O,103 ± 3.9
16,C[C@@H](O)[C@H]1C(=O)N2C(C(=O)O)=C(S[C@@H]3CN[C@H](C(=O)N(C)C)C3)[C@H](C)[C@H]12,106.4 ± 0.79
17,C[C@@H]1CN(CCCn2c3ccccc3c3ccccc32)C[C@H](C)N1 [Rimcazole],109 ± 1.3
18,CCOC(=O)C1=C(C)NC(C)=C(C(=O)OCC)C1c1ccccc1/C=C/C(=O)OC(C)(C)C,98.85 ± 0.96
19,C#C[C@]1(O)CC[C@H]2[C@@H]3CCc4cc(OC)ccc4[C@H]3CC[C@@]21C,102.9 ± 0.33
